Legend:
Assay in all cases: DAPPL (digital affinity profiling via proximity ligation, sequencing); 10 mM Tris-HCl pH 7.5, 50 mM NaCl, 1 mM DTT, 4% glycerol, room temperature, 30 min; GST-TFs on glutathione beads, 16-mer random dsDNA library, 0.1% formaldehyde crosslink after washing; high values mean tight binding
Conditions in all cases: protein: recombinant; tags: N-terminal GST; dsDNA, one strand shown
FLI1 = molecular target: T1, FLI1 (Homo sapiens, UniProt Q01543 1-452)
T1 sequence: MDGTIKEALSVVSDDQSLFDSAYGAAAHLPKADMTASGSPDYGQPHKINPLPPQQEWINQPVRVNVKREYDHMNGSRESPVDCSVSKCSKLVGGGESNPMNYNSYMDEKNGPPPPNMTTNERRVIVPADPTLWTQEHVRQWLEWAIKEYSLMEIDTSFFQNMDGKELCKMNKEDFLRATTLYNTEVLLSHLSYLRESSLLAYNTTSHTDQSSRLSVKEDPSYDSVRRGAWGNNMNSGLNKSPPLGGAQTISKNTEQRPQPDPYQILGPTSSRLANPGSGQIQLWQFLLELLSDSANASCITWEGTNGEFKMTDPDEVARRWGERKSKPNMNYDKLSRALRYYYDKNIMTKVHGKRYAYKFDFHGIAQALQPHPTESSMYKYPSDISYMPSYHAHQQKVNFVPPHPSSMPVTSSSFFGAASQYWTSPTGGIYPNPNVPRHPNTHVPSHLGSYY
Summary of the method: (§1)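 Human transcription factors were made in yeast as GST fusions, captured on glutathione beads and barcoded with DNA. With a tag-only sample included, the pool was incubated with 200 nmole of a random double-stranded 16-mer DNA library in Tris/NaCl/DTT/glycerol buffer at room temperature for 30 min, then crosslinked with 0.1% formaldehyde after washing, ligated by proximity, amplified and sequenced. For binding signal, each hexamer's read frequency for a factor is divided by its frequency for the tag-only sample.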

ELK1 = molecular target: T2, ELK1 (Homo sapiens, UniProt P19419 1-428)
T2 sequence: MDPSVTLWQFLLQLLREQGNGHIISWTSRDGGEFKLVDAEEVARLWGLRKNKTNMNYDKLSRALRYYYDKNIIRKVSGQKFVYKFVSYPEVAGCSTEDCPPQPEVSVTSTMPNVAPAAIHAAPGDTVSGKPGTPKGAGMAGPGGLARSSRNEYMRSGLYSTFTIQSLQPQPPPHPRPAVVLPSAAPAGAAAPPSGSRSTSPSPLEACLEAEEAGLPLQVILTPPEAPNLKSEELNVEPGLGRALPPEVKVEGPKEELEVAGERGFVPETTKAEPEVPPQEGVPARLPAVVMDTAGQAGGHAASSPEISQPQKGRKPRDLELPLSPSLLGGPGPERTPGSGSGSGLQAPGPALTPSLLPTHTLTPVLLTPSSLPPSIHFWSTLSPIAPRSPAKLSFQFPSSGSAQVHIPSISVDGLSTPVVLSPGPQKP
Summary of the method: as §1

GABPA = molecular target: T3, GABPA (Homo sapiens, UniProt Q06546 1-454)
T3 sequence: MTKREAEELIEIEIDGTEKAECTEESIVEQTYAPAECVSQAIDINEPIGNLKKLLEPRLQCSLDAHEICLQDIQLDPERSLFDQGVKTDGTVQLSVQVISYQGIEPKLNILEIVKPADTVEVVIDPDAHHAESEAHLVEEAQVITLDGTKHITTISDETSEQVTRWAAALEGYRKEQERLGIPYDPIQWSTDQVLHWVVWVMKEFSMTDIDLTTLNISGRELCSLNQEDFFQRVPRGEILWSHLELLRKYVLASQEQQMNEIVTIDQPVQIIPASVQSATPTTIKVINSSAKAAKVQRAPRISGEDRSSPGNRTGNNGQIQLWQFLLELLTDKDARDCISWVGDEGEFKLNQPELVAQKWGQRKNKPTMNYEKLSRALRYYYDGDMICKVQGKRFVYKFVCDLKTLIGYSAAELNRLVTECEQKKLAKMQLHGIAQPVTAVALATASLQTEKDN
Summary of the method: as §1

ERG = molecular target: T4, ERG (Homo sapiens, UniProt P11308 1-479)
T4 sequence: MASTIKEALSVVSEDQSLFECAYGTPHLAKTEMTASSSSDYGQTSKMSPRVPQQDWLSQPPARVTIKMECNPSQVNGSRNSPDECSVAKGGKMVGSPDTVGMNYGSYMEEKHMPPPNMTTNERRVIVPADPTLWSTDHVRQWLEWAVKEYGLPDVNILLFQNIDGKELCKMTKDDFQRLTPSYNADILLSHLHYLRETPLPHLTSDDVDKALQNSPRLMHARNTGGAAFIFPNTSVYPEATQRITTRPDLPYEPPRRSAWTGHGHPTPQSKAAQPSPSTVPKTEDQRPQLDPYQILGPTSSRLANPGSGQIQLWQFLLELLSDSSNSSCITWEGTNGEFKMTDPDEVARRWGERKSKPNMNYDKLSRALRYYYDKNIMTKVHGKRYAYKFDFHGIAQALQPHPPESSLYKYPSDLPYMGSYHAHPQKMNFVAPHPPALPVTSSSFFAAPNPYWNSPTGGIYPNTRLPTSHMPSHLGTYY
Summary of the method: as §1

ELF1 = ELF1 (Homo sapiens, UniProt P32519 1-619)
Chain of ELF1 (P32519 whole entry): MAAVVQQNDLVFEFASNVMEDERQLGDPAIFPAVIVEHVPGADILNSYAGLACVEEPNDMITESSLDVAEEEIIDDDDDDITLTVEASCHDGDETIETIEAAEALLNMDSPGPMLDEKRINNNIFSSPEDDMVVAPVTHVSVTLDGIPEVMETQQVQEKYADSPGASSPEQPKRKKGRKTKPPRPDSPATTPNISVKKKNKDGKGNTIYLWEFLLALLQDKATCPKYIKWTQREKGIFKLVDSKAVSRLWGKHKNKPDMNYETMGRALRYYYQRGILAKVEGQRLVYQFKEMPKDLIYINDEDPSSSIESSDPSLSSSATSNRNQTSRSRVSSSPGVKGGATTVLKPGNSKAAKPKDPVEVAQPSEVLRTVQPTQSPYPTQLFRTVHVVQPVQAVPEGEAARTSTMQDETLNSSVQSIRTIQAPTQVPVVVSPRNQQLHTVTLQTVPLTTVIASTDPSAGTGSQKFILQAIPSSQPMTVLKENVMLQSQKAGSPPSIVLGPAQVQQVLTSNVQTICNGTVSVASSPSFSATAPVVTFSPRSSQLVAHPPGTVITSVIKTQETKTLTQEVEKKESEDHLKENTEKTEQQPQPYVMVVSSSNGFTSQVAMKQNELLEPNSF
Summary of the method: as §1

EHF = molecular target: T5, EHF (Homo sapiens, UniProt Q9NZC4 1-300)
T5 sequence: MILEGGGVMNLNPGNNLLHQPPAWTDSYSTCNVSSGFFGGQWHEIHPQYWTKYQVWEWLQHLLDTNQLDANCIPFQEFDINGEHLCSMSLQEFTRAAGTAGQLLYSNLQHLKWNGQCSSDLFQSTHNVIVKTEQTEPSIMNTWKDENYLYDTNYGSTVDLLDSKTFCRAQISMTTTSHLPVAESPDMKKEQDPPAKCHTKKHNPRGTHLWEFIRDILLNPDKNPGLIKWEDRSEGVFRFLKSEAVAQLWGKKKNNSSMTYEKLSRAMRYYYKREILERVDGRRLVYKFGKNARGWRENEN
Summary of the method: as §1

SPI1 = SPI1 (Homo sapiens, UniProt P17947 1-270)
Summary of the method: as §1

SPIB = SPIB (Homo sapiens, UniProt Q01892 1-262)
Chain of SPIB (Q01892 whole entry): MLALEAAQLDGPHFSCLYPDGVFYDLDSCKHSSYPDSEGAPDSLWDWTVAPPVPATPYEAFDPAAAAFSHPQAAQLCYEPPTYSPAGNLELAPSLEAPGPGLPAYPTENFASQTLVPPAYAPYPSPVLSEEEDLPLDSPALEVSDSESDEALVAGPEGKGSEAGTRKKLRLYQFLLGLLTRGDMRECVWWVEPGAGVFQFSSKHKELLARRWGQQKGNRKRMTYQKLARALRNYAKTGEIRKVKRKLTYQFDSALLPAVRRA
Summary of the method: as §1

ELK3 = molecular target: T6, ELK3 (Homo sapiens, UniProt P41970 1-407)
T6 sequence: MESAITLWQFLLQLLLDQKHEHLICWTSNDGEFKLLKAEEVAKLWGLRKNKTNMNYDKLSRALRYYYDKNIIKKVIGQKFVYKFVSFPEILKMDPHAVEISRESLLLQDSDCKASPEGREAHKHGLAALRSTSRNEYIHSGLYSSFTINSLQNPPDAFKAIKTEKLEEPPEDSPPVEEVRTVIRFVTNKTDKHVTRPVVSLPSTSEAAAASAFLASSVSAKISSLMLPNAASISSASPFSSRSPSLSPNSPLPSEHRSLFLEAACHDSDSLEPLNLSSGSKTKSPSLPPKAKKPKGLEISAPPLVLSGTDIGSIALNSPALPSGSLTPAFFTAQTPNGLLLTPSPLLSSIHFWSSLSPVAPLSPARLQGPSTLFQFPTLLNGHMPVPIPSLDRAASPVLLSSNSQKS
Summary of the method: as §1

Row | Sequence | binding signal (FLI1) | binding signal (ELK1) | binding signal (GABPA) | binding signal (ERG) | binding signal (ELF1) | binding signal (EHF) | binding signal (SPI1) | binding signal (SPIB) | binding signal (ELK3)
1 | TGATAT | 1.13 fold enrichment (6-mer frequency, TF over GST control) | 1.11 fold enrichment (6-mer frequency, TF over GST control) | 1.15 fold enrichment (6-mer frequency, TF over GST control) | 1.12 fold enrichment (6-mer frequency, TF over GST control) | 1.11 fold enrichment (6-mer frequency, TF over GST control) | 1.08 fold enrichment (6-mer frequency, TF over GST control) | 1.08 fold enrichment (6-mer frequency, TF over GST control) | 1.05 fold enrichment (6-mer frequency, TF over GST control) | 1 fold enrichment (6-mer frequency, TF over GST control)
2 | TAACGG | 1.1 fold enrichment (6-mer frequency, TF over GST control) | 1.18 fold enrichment (6-mer frequency, TF over GST control) | 1.03 fold enrichment (6-mer frequency, TF over GST control) | 1.08 fold enrichment (6-mer frequency, TF over GST control) | 1.03 fold enrichment (6-mer frequency, TF over GST control) | 1.14 fold enrichment (6-mer frequency, TF over GST control) | 1.21 fold enrichment (6-mer frequency, TF over GST control) | 1.13 fold enrichment (6-mer frequency, TF over GST control) | 1.03 fold enrichment (6-mer frequency, TF over GST control)
3 | CCCACC | 1.17 fold enrichment (6-mer frequency, TF over GST control) | 1.26 fold enrichment (6-mer frequency, TF over GST control) | 1.11 fold enrichment (6-mer frequency, TF over GST control) | 1.15 fold enrichment (6-mer frequency, TF over GST control) | 1.15 fold enrichment (6-mer frequency, TF over GST control) | 1.2 fold enrichment (6-mer frequency, TF over GST control) | 1.18 fold enrichment (6-mer frequency, TF over GST control) | 1.13 fold enrichment (6-mer frequency, TF over GST control) | 1.16 fold enrichment (6-mer frequency, TF over GST control)
4 | TTTGTC | 1.35 fold enrichment (6-mer frequency, TF over GST control) | 1.21 fold enrichment (6-mer frequency, TF over GST control) | 1.19 fold enrichment (6-mer frequency, TF over GST control) | 1.19 fold enrichment (6-mer frequency, TF over GST control) | 1.26 fold enrichment (6-mer frequency, TF over GST control) | 1.24 fold enrichment (6-mer frequency, TF over GST control) | 1.23 fold enrichment (6-mer frequency, TF over GST control) | 1.16 fold enrichment (6-mer frequency, TF over GST control) | 1.18 fold enrichment (6-mer frequency, TF over GST control)
5 | TGTCCG | 1.47 fold enrichment (6-mer frequency, TF over GST control) | 1.42 fold enrichment (6-mer frequency, TF over GST control) | 1.48 fold enrichment (6-mer frequency, TF over GST control) | 1.58 fold enrichment (6-mer frequency, TF over GST control) | 1.41 fold enrichment (6-mer frequency, TF over GST control) | 1.42 fold enrichment (6-mer frequency, TF over GST control) | 1.2 fold enrichment (6-mer frequency, TF over GST control) | 1.56 fold enrichment (6-mer frequency, TF over GST control) | 1.39 fold enrichment (6-mer frequency, TF over GST control)
6 | CATCTG | 1.24 fold enrichment (6-mer frequency, TF over GST control) | 1.23 fold enrichment (6-mer frequency, TF over GST control) | 1.37 fold enrichment (6-mer frequency, TF over GST control) | 1.16 fold enrichment (6-mer frequency, TF over GST control) | 1.33 fold enrichment (6-mer frequency, TF over GST control) | 1.31 fold enrichment (6-mer frequency, TF over GST control) | 1.08 fold enrichment (6-mer frequency, TF over GST control) | 1.28 fold enrichment (6-mer frequency, TF over GST control) | 1.25 fold enrichment (6-mer frequency, TF over GST control)
7 | CTGCAC | 1.2 fold enrichment (6-mer frequency, TF over GST control) | 1.29 fold enrichment (6-mer frequency, TF over GST control) | 1.12 fold enrichment (6-mer frequency, TF over GST control) | 1.13 fold enrichment (6-mer frequency, TF over GST control) | 1.21 fold enrichment (6-mer frequency, TF over GST control) | 1.3 fold enrichment (6-mer frequency, TF over GST control) | 1.19 fold enrichment (6-mer frequency, TF over GST control) | 1.15 fold enrichment (6-mer frequency, TF over GST control) | 1.12 fold enrichment (6-mer frequency, TF over GST control)
8 | CCCCCA | 1.23 fold enrichment (6-mer frequency, TF over GST control) | 1.18 fold enrichment (6-mer frequency, TF over GST control) | 1.23 fold enrichment (6-mer frequency, TF over GST control) | 1.17 fold enrichment (6-mer frequency, TF over GST control) | 1.2 fold enrichment (6-mer frequency, TF over GST control) | 1.27 fold enrichment (6-mer frequency, TF over GST control) | 1.23 fold enrichment (6-mer frequency, TF over GST control) | 1.27 fold enrichment (6-mer frequency, TF over GST control) | 1.06 fold enrichment (6-mer frequency, TF over GST control)

From publication PMC7862700, “An all-to-all approach to the identification of sequence-specific readers for epigenetic DNA modifications on cytosine”
